# Experimental data: the supplement of paper PMC6555819
# Experiments:
# Assay in all cases: PBM binding z-score (relative to random genomic background probes); higher = stronger binding; sequences stand for … in GC…GCGATTGACAGCGTAGAATGAAGG
# [1] = test system: FXR:RXRa (NR concentration 270 nM, RXRa partner concentration 90 nM)
# Method in brief: (§1)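 Custom Agilent 4×180K protein-binding microarrays carried double-stranded probes, each with a 34-nt variable region. These regions held direct-repeat seeds, single-nucleotide variants, half-site ablations and random human genomic background sequences. Ligand-free nuclear receptor dimers were incubated on the arrays for 1 h, antibodies against each partner (one per run) detected binding, and scanned fluorescence was regression-normalized. Binding z-scores take the random background probes as reference.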
# [2] = test system: LXRa:RXRa (NR concentration 270 nM, RXRa partner concentration 90 nM)
# Method in brief: as §1
# [3] = test system: LXRa homodimer (NR concentration 270 nM)
# Method in brief: as §1
# [4] = test system: LXRb:RXRa (NR concentration 270 nM, RXRa partner concentration 90 nM)
# Method in brief: as §1
# [5] = test system: LXRb homodimer (NR concentration 270 nM)
# Method in brief: as §1
# [6] = test system: PPARa:RXRa (NR concentration 270 nM, RXRa partner concentration 90 nM)
# Method in brief: as §1
# [7] = test system: PPARg:RXRa (NR concentration 180 nM, RXRa partner concentration 90 nM)
# Method in brief: as §1
# [8] = test system: PPARg:RXRa 270nM:90nM, anti-RXR (NR concentration 270 nM, RXRa partner concentration 90 nM)
# Method in brief: as §1
# [9] = test system: PPARg:RXRa 30nM:10nM, anti-RXR (NR concentration 30 nM, RXRa partner concentration 10 nM)
# Method in brief: as §1
# [10] = test system: PPARg:RXRa 90nM:30nM, anti-RXR (NR concentration 90 nM, RXRa partner concentration 30 nM)
# Method in brief: as §1
# [11] = test system: PPARg:RXRa DBDmut IVT, anti-RXR (DBD mutation: RXRa K156A/R161A, NR concentration 270 nM, RXRa partner concentration 90 nM)
# Method in brief: as §1
# [12] = test system: PPARg:RXRa IVT, anti-PPARg (NR concentration 270 nM, RXRa partner concentration 90 nM)
# Method in brief: as §1
# [13] = test system: PPARg DBDmut:RXRa IVT, anti-PPARg (DBD mutation: PPARg1 K132A/R137A, NR concentration 270 nM, RXRa partner concentration 90 nM)
# Method in brief: as §1
# [14] = test system: PPARg DBDmut IVT, anti-PPARg (DBD mutation: PPARg1 K132A/R137A, NR concentration 270 nM)
# Method in brief: as §1
# [15] = test system: PPARg homodimer (NR concentration 180 nM)
# Method in brief: as §1
# [16] = test system: PXR:RXRa (NR concentration 270 nM, RXRa partner concentration 90 nM)
# Method in brief: as §1
# [17] = test system: PXR homodimer (NR concentration 270 nM)
# Method in brief: as §1
# [18] = test system: RARa:RXR (NR concentration 270 nM, RXRa partner concentration 90 nM)
# Method in brief: as §1
# [19] = test system: RARa homodimer (NR concentration 270 nM)
# Method in brief: as §1
# [20] = test system: RARb:RXRa (NR concentration 270 nM, RXRa partner concentration 90 nM)
# Method in brief: as §1
sequence,measurement,setting,value
GCGACTGGGGCATCGGCAGGTTACCATAACTTAA,PBM binding z-score,[1],0.0165
same,PBM binding z-score,[2],-0.138
same,PBM binding z-score,[3],-0.214
same,PBM binding z-score,[4],0.589
same,PBM binding z-score,[5],-0.797
same,PBM binding z-score,[6],1.06
same,PBM binding z-score,[7],0.979
same,PBM binding z-score,[8],1.1
same,PBM binding z-score,[9],-0.324
same,PBM binding z-score,[10],0.563
same,PBM binding z-score,[11],3.7
same,PBM binding z-score,[12],3.26
same,PBM binding z-score,[13],-0.659
same,PBM binding z-score,[14],-0.662
same,PBM binding z-score,[15],0.364
same,PBM binding z-score,[16],0.0639
same,PBM binding z-score,[17],-0.275
same,PBM binding z-score,[18],0.387
same,PBM binding z-score,[19],-0.205
same,PBM binding z-score,[20],0.954
GCGACTGGGGCATCACCAGGTTACCATAACTTAA,PBM binding z-score,[1],-0.25
same,PBM binding z-score,[2],-0.178
same,PBM binding z-score,[3],-0.0644
same,PBM binding z-score,[4],0.637
same,PBM binding z-score,[5],-0.712
same,PBM binding z-score,[6],1.02
same,PBM binding z-score,[7],1.1
same,PBM binding z-score,[8],0.672
same,PBM binding z-score,[9],-0.379
same,PBM binding z-score,[10],0.216
same,PBM binding z-score,[11],3.65
same,PBM binding z-score,[12],3.39
same,PBM binding z-score,[13],-0.477
same,PBM binding z-score,[14],-0.785
same,PBM binding z-score,[15],0.0676
same,PBM binding z-score,[16],0.244
same,PBM binding z-score,[17],-0.357
same,PBM binding z-score,[18],0.695
same,PBM binding z-score,[19],-0.656
same,PBM binding z-score,[20],0.96
CGCCCAAGGTCAAGGTCAGTGAAAGAGACTCGAA,PBM binding z-score,[1],7.66
same,PBM binding z-score,[2],5.71
same,PBM binding z-score,[3],1.02
same,PBM binding z-score,[4],4.47
same,PBM binding z-score,[5],1.05
same,PBM binding z-score,[6],5.96
same,PBM binding z-score,[7],6.1
same,PBM binding z-score,[8],5.9
same,PBM binding z-score,[9],2.41
same,PBM binding z-score,[10],4.9
same,PBM binding z-score,[11],3.15
same,PBM binding z-score,[12],4.18
same,PBM binding z-score,[13],0.61
same,PBM binding z-score,[14],-0.556
same,PBM binding z-score,[15],3.84
same,PBM binding z-score,[16],4.83
same,PBM binding z-score,[17],0.538
same,PBM binding z-score,[18],5.32
same,PBM binding z-score,[19],1.22
same,PBM binding z-score,[20],5.62
GCTGCTAGGTCAACTGATGGTCTGCTAAAGCTCG,PBM binding z-score,[1],3.83
same,PBM binding z-score,[2],2.66
same,PBM binding z-score,[3],-0.135
same,PBM binding z-score,[4],1.8
same,PBM binding z-score,[5],0.0375
same,PBM binding z-score,[6],3.45
same,PBM binding z-score,[7],2.31
same,PBM binding z-score,[8],2.78
same,PBM binding z-score,[9],0.103
same,PBM binding z-score,[10],1.81
same,PBM binding z-score,[11],4.88
same,PBM binding z-score,[12],4.03
same,PBM binding z-score,[13],0.365
same,PBM binding z-score,[14],-0.14
same,PBM binding z-score,[15],1.69
same,PBM binding z-score,[16],1.37
same,PBM binding z-score,[17],-0.53
same,PBM binding z-score,[18],2.39
same,PBM binding z-score,[19],0.112
same,PBM binding z-score,[20],4.1
GCTATTAGTTTAAAGGGCAACCGAATGATTCTCG,PBM binding z-score,[1],0.917
same,PBM binding z-score,[2],1.13
same,PBM binding z-score,[3],0.643
same,PBM binding z-score,[4],1.42
same,PBM binding z-score,[5],0.922
same,PBM binding z-score,[6],2.44
same,PBM binding z-score,[7],2.98
same,PBM binding z-score,[8],4.5
same,PBM binding z-score,[9],2.59
same,PBM binding z-score,[10],4.67
same,PBM binding z-score,[11],1.27
same,PBM binding z-score,[12],1.31
same,PBM binding z-score,[13],0.587
same,PBM binding z-score,[14],0.575
same,PBM binding z-score,[15],1.43
same,PBM binding z-score,[16],1.09
same,PBM binding z-score,[17],0.349
same,PBM binding z-score,[18],1.28
same,PBM binding z-score,[19],0.262
same,PBM binding z-score,[20],2.09
TCATATAGGTAAATGCTGGGTGAAAGTCCGATCT,PBM binding z-score,[1],1.03
same,PBM binding z-score,[2],1.11
same,PBM binding z-score,[3],0.288
same,PBM binding z-score,[4],0.818
same,PBM binding z-score,[5],0.924
same,PBM binding z-score,[6],1.38
same,PBM binding z-score,[7],0.836
same,PBM binding z-score,[8],2.2
same,PBM binding z-score,[9],3.63
same,PBM binding z-score,[10],3.26
same,PBM binding z-score,[11],4.13
same,PBM binding z-score,[12],2.63
same,PBM binding z-score,[13],0.471
same,PBM binding z-score,[14],0.976
same,PBM binding z-score,[15],1.04
same,PBM binding z-score,[16],0.606
same,PBM binding z-score,[17],0.456
same,PBM binding z-score,[18],0.833
same,PBM binding z-score,[19],1.19
same,PBM binding z-score,[20],0.495
